Results filed as inconclusive are left out. A number with no mark means an inactive call. Activity calls are given as the source filed them. Calls follow the shape of the dose curve; as a rule, active = well fitted cell-killing curve with a large enough effect in the repeat runs; inconclusive = weak or mixed curves, or effect the other way; inactive = flat fitted curve, though single readings scatter.
Assay: cAMP Responsive Elements (CRE) small molecule antagonists, cell-based qHTS assay: qHTS cell viability counter screen (AID 2060913); also: nearly all actives have a fitted effect of over 40% in size
Conditions: CRE-bla HEK293T viability, CellTiter-Glo luminescence, 5 h; series mostly up to 92.4 µM; viability change, negative = cytotoxic: at the top concentration
Summary of the method: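 CRE-bla HEK293T cells were seeded in assay medium with 10% dialyzed FBS, incubated 18 hrs at 37 C, then exposed to compounds plus 0.25 uM final NKH477 for 3 hrs. Viability was read by CellTiter-Glo luminescence after 30 min, in the same wells.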
In the case of CCCCCCCCCc1ccc(OCCOCCO)cc1, the Potency is reported as 22.8 µM (active).
In the case of CN(C)CCOC(c1ccccc1)c1ccccc1 (tested in a mixture with another compound), the “viability change, negative = cytotoxic” value is reported as -0.865%.
In the case of CC/C=C/CCO, the “viability change, negative = cytotoxic” value is reported as 2.11%.
For ON=C1CCCC1, the “viability change, negative = cytotoxic” value was -15.4%.
For CC(C)(O)CCC(C)(C)O, the “viability change, negative = cytotoxic” value was 1.5%.
With CC(C)C1OCCN1CCOC(=O)NCCCCCCNC(=O)OCCN1CCOC1C(C)C (stereo not given) the “viability change, negative = cytotoxic” value was 5.56%.
For CC(C)CCCC(C)CCO (stereo not given), the “viability change, negative = cytotoxic” value was 6.16%.
In the case of CCCCCCCCCCCCCCCC/C=C/C1CC(=O)OC1=O (stereo not given), the “viability change, negative = cytotoxic” value is reported as 5.95% [at 42.5 µM].
For C=C(C)C(=O)OCCOCC, the “viability change, negative = cytotoxic” value was -0.872%.
With c1cc(N(CC2CO2)CC2CO2)ccc1Cc1ccc(N(CC2CO2)CC2CO2)cc1 (stereo not given) the “viability change, negative = cytotoxic” value was 1.21%.
With O=C(C1CCCCC1)N1CC(=O)N2CCCc3ccccc3C2C1 (stereo not given) the “viability change, negative = cytotoxic” value was -2.51% [at 42.5 µM].
For Nc1ccc(C(=O)Oc2ccccc2)c(O)c1, the “viability change, negative = cytotoxic” value was -4.47% [at 42.5 µM].
For COc1ccc([C@@H]2Sc3ccccc3NC(=O)[C@@H]2O)cc1, the “viability change, negative = cytotoxic” value was 12.1% [at 42.5 µM].
With NCCCOCCOCCOCCCN the “viability change, negative = cytotoxic” value was -6.65%.
With CN(C)c1ccc(SC#N)cc1 the “viability change, negative = cytotoxic” value was -0.473%.

— PubChem BioAssay (Tox21)
% is scaled to controls: 0 for no effect and ±100 for the full control effect; potency is read from the fitted curve at half-maximal effect.
